In the library only some 2.7% were active in any assay of this set; here they are far more common.
GLP1R cytotox: cytotoxicity in counter-screen for GLP-1R inverse agonists; HEK293 cAMP-luciferase reporter cells, luminescence, 24 h; Potency, µM (doses to about 38.3 µM), for the others: at the highest dose activity change, negative = inhibition, actives largely listed as inhibitors; 410,000 compounds, 0.13% hits;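 further: loss of luciferase light is scored as toxicity; on the % scale 0 is the no-effect control and ±100 the full control effect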
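A 23 nL compound transfer followed 12 hours of cell culture at 37 deg C; exposure then lasted 24 hr. Luciferase assay detection reagent was dispensed and plates read for luminescence after a 12 min room-temperature wait.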
GLP1R ag: activates the human GLP-1 receptor; 380,000 compounds, 0.007% hits; AID 624172; P43220; HEK293 GLP-1R CRE-luciferase, luminescence, 4-6 h; cells express a hypersensitive GLP-1R form; Potency, µM (highest dose often 45.6 µM), for inactives: at the top dose activation, hits mostly activators; further: % of control where 0% means no effect
TrxR1 inh: blocks rat thioredoxin reductase 1; O89049; recombinant rTrxR1, NADPH fluorescence consumption, selenite substrate; Potency, µM (series often up to 114 µM), without a hit: at the highest dose activity change, negative = inhibition, actives largely listed as inhibitors; 390,000 compounds, 1% hits; further: on the % scale 0 is the no-effect control and ±100 the full control effect; nearly all actives have a fitted effect of over 65% in size
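Rat TrxR1 (90 nM in the dispensed reagent) was pre-reduced with 400 uM NADPH for 5 min at room temperature, then incubated with compound for 15 min. After 400 uM selenite was added, NADPH fluorescence (Ex 340/Em 450 nm) was followed for 8 min.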
GLP1R inv ag: inverse agonists of human GLP-1 receptor. P43220. 410,000 compounds, 1.6% hits. Potency, µM (top dose mostly 38.3 µM), for the others: at the highest dose activity change, negative = inhibition, most hits filed as inhibitors. HEK293 GLP-1R CRE-luciferase, luminescence, 24 h; GLP-1R form is constitutively active; further: on the % scale 0 is the no-effect control and ±100 the full control effect; nearly all actives have a fitted effect of over 55% in size
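Luminescence readout: a drop in cAMP-driven luciferase signal flags inverse agonism at a constitutively active GLP-1R stably expressed in HEK293. Compound exposure lasted 24 hr at 37 deg C, 5% CO2.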
TrxR1 substrate: substrates of rat thioredoxin reductase 1 | Potency, µM (highest dose often 114 µM), for inactives: top-dose activity change, negative = substrate turnover | purified TrxR1 substrate turnover, NADPH consumption readout | 390,000 compounds, 0.01% hits; further: on the % scale 0 is the no-effect control and ±100 the full control effect; nearly all actives have a fitted effect of over 50% in size
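Rat TrxR1, dispensed at 90 nM, was prereduced with 400 uM NADPH (final) for 5 min at ~22 deg C, then incubated with compound 15 min before 400 uM selenite. A first-read NADPH fluorescence drop versus no-compound background flagged substrates.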
IDH1 R132H inh: inhibitors of human mutant IDH1 R132H. O75874. IDH1-R132H enzyme, NADPH consumption, diaphorase/resazurin fluorescence. Potency, µM (top dose mostly 76.6 µM), for inactives: top-dose activity change, negative = inhibition, most hits filed as inhibitors. 390,000 compounds, 0.093% hits. AID 602179; further: on the % scale 0 is the no-effect control and ±100 the full control effect; nearly all actives have a fitted effect of over 65% in size
Target sequence (O75874 whole entry R132H, stated change not applied): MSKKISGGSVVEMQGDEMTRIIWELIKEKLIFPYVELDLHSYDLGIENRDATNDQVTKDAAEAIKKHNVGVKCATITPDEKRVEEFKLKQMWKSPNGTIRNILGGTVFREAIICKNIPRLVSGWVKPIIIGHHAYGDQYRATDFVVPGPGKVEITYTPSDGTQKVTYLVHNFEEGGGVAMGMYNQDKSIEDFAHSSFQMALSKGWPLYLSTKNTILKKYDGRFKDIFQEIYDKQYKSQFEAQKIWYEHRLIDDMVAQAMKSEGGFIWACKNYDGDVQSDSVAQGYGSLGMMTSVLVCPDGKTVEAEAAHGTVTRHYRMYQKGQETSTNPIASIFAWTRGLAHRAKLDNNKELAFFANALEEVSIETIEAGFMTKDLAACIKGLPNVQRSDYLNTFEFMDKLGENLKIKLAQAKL
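IDH1-R132H (0.5 ug/mL dispensed) in pH 7.5 Tris buffer was preincubated 30 min with compound, then given a substrate mix of 0.016 mM NADPH and 2 mM alpha-KG for 80 min at room temperature; remaining NADPH was read by diaphorase/resazurin fluorescence.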
Starred values were filed as active, the others as inactive; [ ] = another dose, or the depositor's remark. The call rests on the fitted dose curve; in most records, active means well fitted curve in the direction sought with a large enough effect; inconclusive means small, poorly fitted or top-dose-only effect, or another doubt; inactive means no such curve, though single readings can be large; an effect the other way counts as inactive or inconclusive. Potency means the concentration at half of the fitted maximal effect.

What do the screens show for `CN(C)CCN(CC1CCCN(Cc2ccccc2F)C1)C(=O)Cc1c(F)cccc1F` (stereo not drawn)?
GLP1R cytotox: -2.7%; GLP1R ag: -0.7%; TrxR1 inh: 24.9%[11.4 µM]; GLP1R inv ag: inconclusive; TrxR1 substrate: 4.1%; IDH1 R132H inh: 11.6%

What do the screens show for `O=c1c2ccccc2nc(N2CCCC2)n1-c1ccccc1`?
GLP1R cytotox: -9.3%; GLP1R ag: 14.6%; TrxR1 inh: 1.0%; GLP1R inv ag: 3.16µM*; TrxR1 substrate: 33.9%; IDH1 R132H inh: -2.3%

Results for COc1cccc(C(=O)C2CCCN(Cc3ccccn3)C2)c1 (stereo not drawn) ?
GLP1R cytotox: inconclusive; GLP1R ag: 4.7%; TrxR1 inh: 13.9%[57.1 µM]; GLP1R inv ag: inconclusive; TrxR1 substrate: 2.3%[57.1 µM]; IDH1 R132H inh: 0.0%

What do the screens show for `COc1ccc(NC(=O)CN(c2ccc([N+](=O)[O-])cc2)S(=O)(=O)c2ccccc2)cc1`?
GLP1R cytotox: inconclusive; GLP1R ag: 2.7%; TrxR1 inh: 7.5%; GLP1R inv ag: 6.31µM*; TrxR1 substrate: -4.8%; IDH1 R132H inh: 6.1%

How did CN(C)c1ccc(C=C2C(=O)NC(=O)NC2=O)cc1 do in these assays?
GLP1R cytotox: -0.6%; GLP1R ag: -0.9%; TrxR1 inh: -7.9%[2.29 µM]; GLP1R inv ag: -13.2%; TrxR1 substrate: 2.1%[57.1 µM]; IDH1 R132H inh: -1.8%

Results for O=C(NC(c1ccc(-c2ccccc2)cc1)c1cnccn1)C1CCN(Cc2ccc3c(c2)OCO3)CC1 (stereo not drawn) ?
GLP1R cytotox: inconclusive; GLP1R ag: -11.7%; GLP1R inv ag: inconclusive

What do the screens show for `C=CCn1c(O)c(C2=c3ccccc3=NC2=O)sc1=Nc1ccc(O)cc1`?
GLP1R cytotox: inconclusive; GLP1R ag: 13.4%; TrxR1 inh: 7.2%; GLP1R inv ag: inconclusive; TrxR1 substrate: -2.1%; IDH1 R132H inh: -2.0%

Results for CC(Oc1ccc(F)cc1)C(=O)N(CCC1=CCCCC1)c1c(N)n(Cc2ccccc2)c(=O)[nH]c1=O (stereo not drawn) ?
GLP1R cytotox: inconclusive; GLP1R ag: -10.6%; TrxR1 inh: -9.7%; GLP1R inv ag: 11.2µM*; TrxR1 substrate: -4.9%; IDH1 R132H inh: -0.7%

What do the screens show for `C=CCn1cccc(/C=C/C(=O)c2ccc(C(C)(C)C)cc2)c1=S`?
GLP1R cytotox: inconclusive; GLP1R ag: -20.7%; TrxR1 inh: -28.2%; GLP1R inv ag: 12.6µM*; TrxR1 substrate: -1.4%; IDH1 R132H inh: -7.4%

Results for Cc1ccc2cc(C=C(C#N)C#N)c(Cl)nc2c1 ?
GLP1R cytotox: 151.9%; GLP1R ag: -1.0%; TrxR1 inh: 25.1µM*; GLP1R inv ag: 10.2%; TrxR1 substrate: -3.1%; IDH1 R132H inh: 0.8%

How did CCCCCN1C(=O)c2cc(OC)ccc2[C@@]2(C(=O)OCC)Cc3cc(OC)ccc3[C@@H]12 do in these assays?
GLP1R cytotox: inconclusive; GLP1R ag: -13.3%; GLP1R inv ag: 7.08µM*

Results for CC(C)CC(=O)NC(NC(=S)Nc1sc2c(c1C#N)CCCC2)C(Cl)(Cl)Cl (stereo not drawn) ?
GLP1R cytotox: inconclusive; GLP1R ag: -6.7%; TrxR1 inh: -7.3%[57.1 µM]; GLP1R inv ag: inconclusive; TrxR1 substrate: -3.1%[57.1 µM]; IDH1 R132H inh: 4.8%

How did CCCCCCOc1ccc(CN2CCN(CCO)CC2)cc1 do in these assays?
GLP1R cytotox: 4.6%; GLP1R ag: -5.0%; TrxR1 inh: 15.3%; GLP1R inv ag: 2.51µM*; TrxR1 substrate: 1.1%; IDH1 R132H inh: 2.4%

Results for O=c1c2ccccc2nc(-c2ccccc2)n1-c1cccc(O)c1 ?
GLP1R cytotox: -11.7%; GLP1R ag: -1.1%; TrxR1 inh: 31.4%; GLP1R inv ag: 1µM*; TrxR1 substrate: 2.1%; IDH1 R132H inh: -1.8%

Results for O=C(COc1ccc(Cl)cc1)N(c1ccc(Cl)cc1)C1CN2CCC1CC2 (stereo not drawn) ?
GLP1R cytotox: inconclusive; GLP1R ag: 3.2%; TrxR1 inh: -3.6%[57.1 µM]; GLP1R inv ag: 8.91µM*; TrxR1 substrate: 3.5%[57.1 µM]; IDH1 R132H inh: 2.2%

How did CCN(C(=O)COC(=O)Cc1ccccc1)c1c(N)n(Cc2ccccc2)c(=O)[nH]c1=O do in these assays?
GLP1R cytotox: 2.3%; GLP1R ag: 0.7%; TrxR1 inh: 24.2%; GLP1R inv ag: 4.5%; TrxR1 substrate: 4.6%; IDH1 R132H inh: -2.7%

What do the screens show for `CCN(CCCl)c1cc(CN(C)C)cc(NC(=O)c2ccc(C(=O)Nc3cc(CN(C)C)cc(N(CC)CCCl)c3)cc2)c1`?
GLP1R cytotox: 2.82µM*; GLP1R ag: -9.1%; TrxR1 inh: inconclusive; GLP1R inv ag: inconclusive; TrxR1 substrate: -10.0%; IDH1 R132H inh: -0.3%

What do the screens show for `C=CCS(=O)(=O)N1CCC(CCOc2ccccc2)(C(=O)OCC)CC1`?
GLP1R cytotox: -0.6%; GLP1R ag: 7.4%; TrxR1 inh: 12.7%; GLP1R inv ag: inconclusive; TrxR1 substrate: -0.5%; IDH1 R132H inh: -4.4%

Results for CCCCc1nc2ccccc2c(=O)n1-c1ccc(O)cc1 ?
GLP1R cytotox: -8.2%; GLP1R ag: 26.7%; TrxR1 inh: 15.1%; GLP1R inv ag: 2.24µM*; TrxR1 substrate: 1.5%; IDH1 R132H inh: -1.4%

What do the screens show for `CS(=O)(=O)N(Cc1ccccc1)c1ccc(C(=O)Nc2ccc(Cl)cc2)cc1`?
GLP1R cytotox: inconclusive; TrxR1 inh: 4.8%; GLP1R inv ag: inconclusive; TrxR1 substrate: 6.8%; IDH1 R132H inh: 2.0%

Results for O=C(Nc1ccc(OC(F)(F)F)cc1)C1CCN(S(=O)(=O)c2cccs2)CC1 ?
GLP1R cytotox: -26.0%; TrxR1 inh: -9.3%; GLP1R inv ag: 5.01µM*; TrxR1 substrate: -13.9%; IDH1 R132H inh: inconclusive

Results for O=C1c2[nH]nc(-c3ccccc3)c2C(c2ccccc2)N1c1cccc(C(F)(F)F)c1 (stereo not drawn) ?
GLP1R cytotox: inconclusive; TrxR1 inh: -4.7%; GLP1R inv ag: inconclusive; TrxR1 substrate: -9.0%; IDH1 R132H inh: -20.2%

What do the screens show for `Oc1ccc2c3c1OC1C(O)C=CC4[C@@H](C2)NCC[C@]314` (stereo partly drawn)?
GLP1R ag: -1.6%[96 µM]

Results for CCCCOc1ccc(CN2CCN(CCO)CC2)cc1 ?
GLP1R cytotox: -13.5%; GLP1R ag: -9.0%; TrxR1 inh: 0.4%; GLP1R inv ag: -5.0%; TrxR1 substrate: -5.4%; IDH1 R132H inh: 1.4%

How did O=C1NC(=O)N(c2ccc(Cl)cc2)C(=O)/C1=C\c1ccc(Sc2nc3ccccc3[nH]2)o1 do in these assays?
GLP1R cytotox: inconclusive; GLP1R ag: -1.1%; TrxR1 inh: 12.6µM*; GLP1R inv ag: inconclusive; TrxR1 substrate: 8.0%[57.1 µM]; IDH1 R132H inh: -9.1%

What do the screens show for `Cc1ccc(OCC(=O)N2CCN(CCc3ccncc3)CC2)cc1C`?
GLP1R cytotox: 2.2%; TrxR1 inh: 79.4µM*; GLP1R inv ag: -10.6%; TrxR1 substrate: 1.6%; IDH1 R132H inh: -4.9%

High-throughput results (PubChem BioAssay)
